Only some compounds are listed: those with a hit (about 1.6% of all), similar ones and a draw of the others.
HTR5A inv ctr: counter-screen for OPRM1-OPRD1 inverse agonists: human HTR5A inverse agonism; HTR5A cell line, luminescence; inhibition, % at 9.3 µM; 0.083% of 340,000 active; AID 504634; in the data active = inhibition mostly above about 23%, no sharp cut-off; inactive = mostly below about 18%
HTR5A ag ctr: activates human HTR5A in OPRM1-OPRD1 agonist counter-screen; 0.61% of 340,000 active; HTR5A agonist assay, luminescence, cell-based; activation, % at 9.3 µM; AID 504692; in the data active = activation mostly above about 9.5%, no sharp cut-off; inactive = mostly below about 7.6%
MOR-DOR inv ag: inverse agonists of human mu-delta opioid receptor heterodimerization; 0.21% of 340,000 active; AID 504357; inhibition, % at 9.3 µM; cell-based MOR-DOR heterodimer luminescence, inverse agonism; in the data active = inhibition above about 22%, passing the limit was not always enough
m5-HT2A agonist: mouse HTR2A agonism via beta-arrestin recruitment; CHO-K1 mHTR2A beta-arrestin complementation, luminescence; percent of 30 µM serotonin response; activation, % at 7.6 µM; 0.66% of 360,000 active; P35363; AID 624169;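 active = activation above a run cutoff, the mean activation of all tested compounds plus 3 SD, cut at about 14% in these data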
MOR-DOR ag: agonists of human mu-delta opioid receptor heterodimerization; P35372+P41143; cells, OPRM1-OPRD1 heterodimerization, luminescence; activation, % at 9.3 µM; 0.3% of 340,000 active; in the data active = activation above about 18%
Each line names hits and unclear results; the compound was inactive in the other large screens.

CS(=O)(=O)c1ncc(Cl)c(C(=O)Nc2ccc3ccccc3c2)n1	MOR-DOR inv ag 57
COc1ccc(-c2cc(C(=O)N3CCN(c4ccc(F)cc4)CC3)no2)cc1OC	none
Cc1ccccc1NC(=S)N1CCN(C(=O)c2ccco2)CC1	none
CC(=O)c1cccc(NC(=O)NCc2cccs2)c1	HTR5A ag ctr 11
CCOc1ccc(Nc2nc(N)nc(CCl)n2)cc1	HTR5A ag ctr 90, MOR-DOR ag 68
CCOC(=O)N1CCN(C(=O)c2ccc(Cl)c(NC(=O)c3cccs3)c2)CC1	none
CCOc1cc(OCC)cc(C(=O)N2CCC[C@H]2C(=O)N2CCC[C@H]2C(=O)NCc2cccc(OC)c2)c1	none (no result: HTR5A inv ctr, HTR5A ag ctr, MOR-DOR inv ag, MOR-DOR ag)
O=C(COC(=O)Cc1ccc(F)cc1)NC1CCCC1	m5-HT2A agonist 21
CC(C)(C)c1cc(CCC(=O)NNC(=S)NC(=O)c2ccccc2)cc(C(C)(C)C)c1O	HTR5A inv ctr 82, MOR-DOR inv ag 68
Cc1cccn2c(=O)c3cc(S(=O)(=O)c4ccc(F)cc4)c(=N)n(Cc4ccco4)c3nc12	none
CC(C)(C)c1cc(=O)[nH]c(SCc2ccccc2Cl)n1	HTR5A ag ctr 12
O=C1NC2(CCC3(CC2)OCCO3)NN1c1ccc(Cl)cc1	none (no result: HTR5A inv ctr, HTR5A ag ctr, MOR-DOR inv ag, MOR-DOR ag)
CCOC(=O)/C(=C/c1ccc(OC(F)F)cc1)C1=Nn2c(nnc2-c2ccc(Cl)cc2)SC1	HTR5A ag ctr 8.4
C=CCn1c(SCC(=O)Nc2ccc(C(=O)OC(C)C)cc2)nnc1-c1cccs1	HTR5A ag ctr 9.0
COc1ccc(-c2cn(-c3ccc(C)c(Cl)c3)c(=S)[nH]2)cc1OC	HTR5A ag ctr 12
Cc1ccc(Nc2nc(N)nc(CCl)n2)c(C)c1	HTR5A ag ctr 63, MOR-DOR ag 61
CC(C)c1ccc(CCNC(=O)CCNC(=O)c2ccc(Br)cc2)cc1	none
Cc1cc(OC(=O)c2cccc(Cl)c2)c([N+](=O)[O-])c(=O)[nH]1	none
Cc1ccc(C(=O)N/C(=C/c2cccs2)C(=O)NCCc2c[nH]c3ccccc23)cc1	HTR5A ag ctr 14
Cn1ncc2c(O/N=C(\N)c3ccc(C(F)(F)F)cc3)ncnc21	HTR5A ag ctr 48, MOR-DOR ag 39
CC1(C)C(C=C(Cl)Cl)C1C(=O)Nc1ccc(S(=O)(=O)Nc2ncccn2)cc1 (stereo not drawn)	none
CCOC(=O)c1nnn(-c2nonc2N)c1COc1ccccc1	HTR5A ag ctr 11
CC(C)(C)c1ccc(S(=O)(=O)NNC(=O)c2cc3ccccc3[nH]2)cc1	HTR5A ag ctr 13
O=C(NCc1ccco1)c1ccc(C(=O)NCc2ccco2)s1	HTR5A ag ctr 10
O=C(O)c1ccccc1C(=O)c1ccc(F)c(F)c1	none
COC(=O)[C@]12CCCCC=C1N(Cc1ccc(Cl)cc1Cl)C(=O)[C@H](CC(=O)NCCCN1CCCC1=O)C2	none (no result: HTR5A inv ctr, HTR5A ag ctr, MOR-DOR inv ag, MOR-DOR ag)
COc1ccc(-n2c(SC(C)C(=O)Nc3ccc(NC(C)=O)cc3)nc3ccccc3c2=O)cc1OC (stereo not drawn)	none
Cc1ccc(NS(=O)(=O)c2cccc(C(=O)NNC(=O)c3cccn3C)c2)c(C)c1	none
Cc1ccc(-n2sc3ccccc3c2=O)cc1S(=O)(=O)N1CCCCC1	m5-HT2A agonist 17
CC(C)CC1NC(=O)N(CC(=O)Nc2ccc3c(c2)OCCO3)C1=O (stereo not drawn)	HTR5A ag ctr 11
Cc1cc(CN(C)C(=O)C2CCC(=O)N(CCc3ccccc3)C2)n[nH]1 (stereo not drawn)	none
CN1CCN(c2ccc(Cl)cc2NC(=O)c2cc(=O)[nH]c3ccccc23)CC1	none
CCOC(=O)c1csc(NNC=O)n1	none
COc1cccc(-c2nc(NCc3cccnc3)c3ccccc3n2)c1O	HTR5A ag ctr 11
CN[C@@H]1[C@H](O)[C@H](NC)[C@H]2O[C@@]3(O)C(=O)C[C@@H](C)O[C@H]3O[C@@H]2[C@H]1O	m5-HT2A agonist 16
Cc1ccc(NC(=O)COC(=O)C2CC2C)c(S(=O)(=O)N2CCCCC2)c1 (stereo not drawn)	none
CCOc1ccc(OCCC(=O)OCC(=O)Nc2cc(S(=O)(=O)N3CCOCC3)ccc2C)cc1	none
O=C(OCc1nc2ccccc2s1)c1ccc([N+](=O)[O-])o1	HTR5A ag ctr 20
Cn1c(=O)[nH]c(=O)c2c1nc(N1CCNCC1)n2Cc1ccccc1	none
CCOC(=O)N1CCC(c2cc(=O)n3[nH]ccc3n2)CC1	none
Cc1nn(-c2ccccn2)c2c1C(c1ccccc1Cl)C1=C(N2)c2ccccc2C1=O (stereo not drawn)	MOR-DOR inv ag 26
CCNc1cc(=O)n(C)c(=O)n1C	none
COc1cccc(C=NNC(=O)c2ccncc2)c1O	HTR5A ag ctr 8.5

From PubChem
